ST2 IL33 inh = IL1RL1 inhibition; inhibition, % for hits at 17 µM; AlphaLISA ST2-Fc/biotin-IL-33 interaction, 1 h; AID 1259354; 2.3% of 78,000 active; Q01638; in the data active = inhibition above about 30%
Target sequence (Q01638 whole entry, looked up): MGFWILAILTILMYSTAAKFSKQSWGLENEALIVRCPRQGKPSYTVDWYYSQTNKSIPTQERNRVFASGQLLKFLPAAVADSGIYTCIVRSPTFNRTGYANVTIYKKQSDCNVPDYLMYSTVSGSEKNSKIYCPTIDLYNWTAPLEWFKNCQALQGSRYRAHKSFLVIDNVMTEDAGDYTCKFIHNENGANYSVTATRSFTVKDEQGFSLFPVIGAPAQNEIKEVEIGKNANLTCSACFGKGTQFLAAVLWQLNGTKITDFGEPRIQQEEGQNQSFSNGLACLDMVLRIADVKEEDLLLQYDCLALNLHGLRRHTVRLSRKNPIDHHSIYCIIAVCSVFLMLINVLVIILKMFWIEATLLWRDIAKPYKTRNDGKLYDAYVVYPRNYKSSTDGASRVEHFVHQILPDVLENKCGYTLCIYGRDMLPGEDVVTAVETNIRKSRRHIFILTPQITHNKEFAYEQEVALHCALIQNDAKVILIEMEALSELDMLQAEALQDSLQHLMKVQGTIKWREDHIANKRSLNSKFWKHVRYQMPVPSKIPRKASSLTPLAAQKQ
The depositor's hits bear a star; i = inactive; ! = not active in a repeat. The sample as a whole holds a higher share of hits than the screen did.

SMILES | ST2 IL33 inh
COc1ccc(C(O)=C2C(=O)C(=O)N(CCCN(C)C)C2c2cccs2)c(C)c1 (stereo not drawn) | i
COc1ccc(C2C3C(=O)NC(=O)C3ON2c2ccc(Cl)cc2)cc1 (stereo not drawn) | 31.0%*
c1cc(-c2noc([C@@H]3CCCN3Cc3ncc[nH]3)n2)cc(N2CCCC2)n1 | i
Cc1cccc(C)c1NC(=O)CN(c1ccccc1Cl)S(=O)(=O)c1ccccc1 | i
O=C(Cc1cccs1)Nc1ccc(F)cc1 | i
Cc1ccnc(Nc2nc(-c3ccccc3)cs2)c1 | i
Cc1ccc(N=C2NC(=O)C(Cc3ccccc3)S2)cc1 (stereo not drawn) | i
COc1ccc(C2C(C(N)=O)=C(C)Nc3nc(SCc4ccccc4)nn32)cc1OC (stereo not drawn) | i
O=C(O)c1ccc(O)c(C=Nc2ccc(Br)cc2)c1 | i
Cc1ccccc1C1Nc2ccc3ncccc3c2C2=C1C(=O)CC(C)(C)C2 (stereo not drawn) | i
COc1cccc(C2C(=C(O)c3ccccc3)C(=O)C(=O)N2c2ccccc2)c1 (stereo not drawn) | i
CCNC(=O)N1CC[C@H]2CC(=O)N(CCN3CCNC3=O)CC[C@H]2C1 | i
Cc1ccccc1C(=O)NC(Nc1ccccc1F)C(Cl)(Cl)Cl (stereo not drawn) | i
O=C(O)c1cc(NC(=O)c2ccc(N3C(=O)C4C5C=CC(C5)C4C3=O)cc2)cc(C(=O)O)c1 (stereo not drawn) | i
Cc1ncccc1C(=O)N1CCCC(CNC(=O)c2ccc(-c3ccccc3)cc2)C1 (stereo not drawn) | i
Oc1oc(-c2ccccc2)nc1C=Nc1cccc(F)c1 | i
CCCOc1ccc(C2Oc3ccc(Br)cc3C=C2[N+](=O)[O-])cc1OC (stereo not drawn) | 44.0%*
COc1ccc(-c2oc3ncn(Cc4ccccc4)c(=N)c3c2-c2ccc(OC)cc2)cc1 | 39.0%*
Cc1nc(-c2c(C)[nH]c3ccccc23)cs1 | 36.0%*
CC1=C2C[C@@]3(C)[C@@H](CCC[C@@H]3C)C[C@@]2(O)OC1=O | i
Cc1cc(C)nc(NS(=O)(=O)c2ccc(NC(=O)c3ccc(-c4ccccc4)cc3)cc2)n1 | i
O=[N+]([O-])c1ccc2nn(-c3ccccc3)nc2c1 | i
Cc1cc(C(F)(F)F)c(C#N)c(SCC(=O)O)n1 | i
Cc1ccc(C)c(N2CCN(Cc3ccc(-c4ccccc4[N+](=O)[O-])o3)CC2)c1 | 38.0%*
Cc1ccc(-c2[nH]nc3c2C(c2ccccc2F)C(C#N)=C(N)O3)cc1 (stereo not drawn) | i
SMILES | ST2 IL33 inh
COC(=O)Cn1cc(CN2CCCC(Nc3ccc(OC)c(OC)c3)C2)c2ccccc21 (stereo not drawn) | i
OCC(CNC1CCSCC1)Cc1cccs1 (stereo not drawn) | i
O=C(NC[C@H]1O[C@@H](CO)[C@@H](O)[C@H]1N1CCN(c2ccccc2)CC1)c1ccc(F)c(Cl)c1 | i
COc1ccc(Cl)cc1Nc1nc(N2CCOCC2)nc(N2CCOCC2)n1 | i
CCc1cc2c(=O)c(Oc3ccccc3)coc2cc1OC | i
O=C(ONc1ncnc2nonc12)c1ccccc1 | i
CCc1ccc(OCC(=O)Nc2ccc(N3CCN(C(C)=O)CC3)cc2)cc1 | i
CCc1ccc(Nc2ncnc3sc(C)cc23)cc1 | i
CN(C)c1ccc(/C=C2/C(=O)c3ccc(C(=O)O)cc3C2=O)cc1 | i
C[C@]1(O)CC[C@@H]2C(C(=O)O)=CO[C@@H](O[C@@H]3O[C@H](COC(=O)c4ccc(O)cc4)[C@@H](O)[C@H](O)[C@H]3O)[C@@H]21 | i
CC(C)(C)c1ccc(-c2cc(C[C@H]3CNCC[C@H]3CC(=O)NCc3ccc(F)cc3)no2)cc1 | i
O=C(CN1C(=O)/C(=C\c2cccc(Cl)c2)Sc2ccccc21)NCCCN1CCOCC1 | 32.0%*
O=[N+]([O-])c1ccc(-c2cnc3ccccc3n2)cc1 | 31.0%*
Cc1c(C(=O)N2CCCCC2)oc2ccc(S(=O)(=O)N3CC(C)CC(C)C3)cc12 (stereo not drawn) | i
Cc1nc(N2CCN(C)CC2)c2c(C)c(C(=O)O)sc2n1 | i
Oc1c(C=NC2CCCCC2)[nH]c2ccc(Br)c(Cl)c12 | 45.0%*
COc1ccc(C=Nc2sc3c(c2C#N)CCCC3)cc1[N+](=O)[O-] | i
O=C(Nc1ccc2n(c1=O)C[C@H]1C[C@@H]2CN(C(=O)c2ccccc2)C1)c1ccc(-c2ccccc2)cc1 | i
CN1C[C@@H](NS(=O)(=O)c2ccc(C#N)cc2)C[C@H]1c1nc(-c2ccc(Cl)cc2)no1 | i
O=C(COc1ccc(Cl)cc1Cl)Nc1cccc(F)c1 | i
Cc1ccc(OCCNC(=O)c2ccc(C)c(NC(=O)C3CC3)c2)cc1C | i
CC(C)Cc1cc(C(=O)Nc2ccc(F)c(Cl)c2)no1 | i
COc1ccc(OC)c(/C=C2\C(=O)N(c3ccc(Cl)c(C(=O)O)c3)N=C2C)c1 | i
CCCCSc1nnc(-c2ccccc2N)c(=O)[nH]1 | i
O=C(NC1CCCCC1)C(c1ccccc1)c1ccccc1 | i
SMILES | ST2 IL33 inh
COc1cc(C(=O)N2CCCN(C)C3(CCN(C)CC3)C2)nc(OC)n1 | 33.0%*
CC1CCc2c(sc(NC(=O)c3ccc(S(=O)(=O)N4CC(C)CC(C)C4)cc3)c2C#N)C1 (stereo not drawn) | i
Cc1nc2ccccc2c2c1C(=O)N(Cc1cccnc1)C2=O | i
CCOc1nc2c(c(=O)n(C)c(=O)n2C)n1Cc1ccccc1Cl | 30.0%*
Cc1cc(OCc2nc(-c3ccccn3)no2)cc(C)c1Br | i
CCN1CCc2c(sc(NC(=O)c3ccc(C)c(C)c3)c2C(=O)OC)C1 | i
Cc1ccc(S(=O)(=O)N2CCN(c3nc(C)cc(N4CCCC4)n3)CC2)c(C)c1 | i
O=C(NC1CC1)c1ccnc(-c2cccc3c2CCNC3)c1 | i
CNC(=O)[C@@H]1C[C@H](N)CN1C(=O)c1ccccc1Oc1ccccc1 | i
CSCC(=O)N[C@H]1CCN2C(=O)N(c3ccc(C(C)C)cc3)C(=O)[C@@H]2C1 | 52.0%*
CC(=O)Nc1ccc(NC(=O)NC2(c3ccccc3)CC2)cc1 | i
O=C(NCc1ccc(Cl)cc1)c1cc(-c2ccc3c(c2)OCO3)on1 | i
O=C(COc1ccccc1)Nc1ccc2n(c1=O)C[C@H]1C[C@@H]2CN(C(=O)c2ccccc2)C1 | i
Cc1cc(O)c(C(C)C)cc1O[C@@H]1O[C@H](CO)[C@@H](O)[C@H](O)[C@H]1O | i
CC1=C(C(N)=O)C(c2cccc(F)c2)n2nc(SCc3ccccc3)nc2N1 (stereo not drawn) | 32.0%*!
N#C/C(=C/C=C/c1ccccc1)c1nc(-c2ccc(F)cc2)cs1 | 40.0%*
c1ccc(C2=NN3COc4ccccc4C3C2)cc1 (stereo not drawn) | i
COc1ccc2nc3oc(C(=O)Nc4ccc5c(c4)OCCO5)cc3cc2c1 | 36.0%*
Cc1ncsc1CCN(C)C(=O)c1ccc(Cl)s1 | i
Nc1nc(-c2ccc(-c3ccccc3)cc2)cs1 | i

Bioassay records from PubChem BioAssay.
